This note sets out measurements from PubChem BioAssay.

What is called viability is a read-out of living cells in per cent, often relative to untreated cells. The term inhibition denotes the change of the read-out against control, counted positive when it falls.

The nature of assay [1]: reducers of endogenous Her2 protein level, primary screen, SKBR3 breast tumor cells, AlphaScreen, ATP viability (AID 461;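 active = Her2 level under about 52% in both replicate screens, with viability over 70% of control, limit read from the data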;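 for Her2 level: lower value means less Her2 protein in the cells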;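 for viability: percent of carrier control wells set as 100% viability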). The note with it: 18-24 h, measured here: SKBR3 viability, ATP luminescence, at 10 µM. Background: Alpha assays give light when donor and acceptor beads are brought close together.
The target of assay [2] is Receptor tyrosine-protein kinase erbB-2 (Homo sapiens) (UniProt P04626). Described as above. The note with it: 18-24 h, at 10 µM, stronger effect = lower value.
Chain of Receptor tyrosine-protein kinase erbB-2 (Homo sapiens) (P04626 whole entry, looked up): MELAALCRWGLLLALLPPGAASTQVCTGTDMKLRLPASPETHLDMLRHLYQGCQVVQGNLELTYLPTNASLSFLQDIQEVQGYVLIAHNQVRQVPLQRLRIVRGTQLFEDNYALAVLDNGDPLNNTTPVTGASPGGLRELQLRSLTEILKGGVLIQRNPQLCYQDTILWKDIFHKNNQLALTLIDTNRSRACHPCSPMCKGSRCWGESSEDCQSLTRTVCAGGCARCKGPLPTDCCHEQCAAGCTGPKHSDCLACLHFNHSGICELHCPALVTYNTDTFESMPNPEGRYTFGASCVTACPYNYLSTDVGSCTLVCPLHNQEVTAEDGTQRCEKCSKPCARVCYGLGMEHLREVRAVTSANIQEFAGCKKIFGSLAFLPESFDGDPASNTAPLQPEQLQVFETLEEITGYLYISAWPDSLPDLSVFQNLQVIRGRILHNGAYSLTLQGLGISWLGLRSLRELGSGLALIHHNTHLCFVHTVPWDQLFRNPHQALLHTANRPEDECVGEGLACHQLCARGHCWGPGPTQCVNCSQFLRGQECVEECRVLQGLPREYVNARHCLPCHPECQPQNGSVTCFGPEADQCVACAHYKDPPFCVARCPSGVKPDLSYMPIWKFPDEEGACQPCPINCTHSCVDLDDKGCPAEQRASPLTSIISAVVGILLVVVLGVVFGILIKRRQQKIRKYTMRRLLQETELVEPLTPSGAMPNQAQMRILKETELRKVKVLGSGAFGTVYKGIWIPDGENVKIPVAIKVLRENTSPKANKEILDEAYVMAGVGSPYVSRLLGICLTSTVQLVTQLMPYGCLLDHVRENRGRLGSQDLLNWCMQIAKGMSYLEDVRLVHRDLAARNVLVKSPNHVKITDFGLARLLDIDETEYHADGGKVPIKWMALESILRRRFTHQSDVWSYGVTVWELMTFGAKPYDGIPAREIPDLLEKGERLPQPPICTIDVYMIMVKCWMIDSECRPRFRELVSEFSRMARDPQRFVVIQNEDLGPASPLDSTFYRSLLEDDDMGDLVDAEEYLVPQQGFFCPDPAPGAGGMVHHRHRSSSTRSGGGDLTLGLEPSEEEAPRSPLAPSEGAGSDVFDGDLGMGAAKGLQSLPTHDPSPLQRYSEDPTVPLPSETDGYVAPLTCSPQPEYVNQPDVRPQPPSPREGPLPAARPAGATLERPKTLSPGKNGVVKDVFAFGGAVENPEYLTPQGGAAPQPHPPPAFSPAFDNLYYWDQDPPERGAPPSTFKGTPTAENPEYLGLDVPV
The nature of assay [3]: SK-BR-3 cell growth inhibitors, pilot screen, 24 h, human (AID 572;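 active = viability at or below 10% of carrier control in both of two separate runs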;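 note: compound exposure lasted between 18 and 24 h rather than exactly 24 h; 100% = carrier-treated control wells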). The note with it: SK-BR-3 viability, CellTiter-Glo luminescence, at 10 µM, stronger effect = lower value. In general terms: In ATP-based viability assays light output follows the ATP content of the culture.
The nature of assay [4]: HUVEC growth inhibition – cell-based, human, primary screen (AID 575;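 active = viability at or below 30% in both replicate assays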;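 note: 100% = median of untreated cell wells with 0.1% DMSO on each plate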). The note with it: HUVEC proliferation, CellTiter-Glo luminescence, 72 h; at 10 µM; stronger effect = lower value.
The nature of assay [5]: growth inhibitors of H69AR lung tumor, primary screen, human, duplicate replicates (AID 580;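 active = viability at or under a set limit in both replicates, limit being median viability minus 3 SD, cut at about 48% in these data, passing the limit was not always enough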;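 note: 100% = mean luminescence of untreated wells and 0% = no signal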). The note with it: H69AR lung tumor cells viability, ATP luminescence, 72 h; at 10 µM; stronger effect = lower value.
The nature of assay [6]: reversal of MRP1-mediated doxorubicin resistance, pilot screen, H69AR cells, doxorubicin co-treatment (AID 601;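 active = viability loss from added drug above about 55%, and viability with drug at most 40%, in both replicates, limit read from the data, passing the limit was not always enough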). As to conditions: CellTiter-Glo, 72 h, at 10 µM; for differential viability (reversal): stronger effect = higher value.
Assay [7] is described as follows: 384-well plate pilot, post-Golgi transport modulator project, inhibition of yeast transport mutant growth (AID 636; in the data active = inhibition above about 31%). As to conditions: absorbance 615 nm, about 18 h, stronger effect = higher value.
A short description of assay [8]: growth suppression of yeast trafficking mutant, preliminary HTS, modulators of trafficking downstream of Golgi apparatus project, 1536-format plate, OD 615 nm (AID 637; in the data active = inhibition above about 30%). As to conditions: yeast transport mutant growth, absorbance 615 nm, 18 h; stronger effect = higher value.
The nature of assay [9]: OD615 S. cerevisiae growth inhibition, permissive medium, pilot counter-assay, permissive growth control for S. cerevisiae lifespan shortening project (AID 705;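 active = growth inhibition above 25% in both replicates, a cutoff set 3 SD above the mean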). The note with it: OD615, 24 h, at 10 µM, stronger effect = higher value.
Assay [10] can be described thus: Restrictive medium S. cerevisiae growth inhibition, OD615, pilot screen of yeast lifespan reduction project, restrictive growth control (AID 706;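 active = growth inhibition above a set limit, 3 SD over mean compound inhibition, in both replicates, cut at about 43% in these data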;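 note: modified DeaD lifespan yeast strain shifted to restrictive glucose medium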). The note with it: OD615, 48 h, at 10 µM, stronger effect = higher value.
The nature of assay [11]: viability gain of MRP-1-high H69AR cells under doxorubicin, pilot screen, MRP-1 activator project, CellTiter-Glo, duplicate (AID 807).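 Note: compound pretreatment 18-22 h then 72 h combined with doxorubicin; 0% = doxorubicin alone and 100% = vehicle without doxorubicin.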 The note with it: H69AR viability with doxorubicin, CellTiter-Glo luminescence; at 10 µM; stronger effect = higher value.
Assay [12] in a line: growth suppression of beta-catenin knockout HCT116, pilot screen, human colon tumor cells (AID 823;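 active = cell viability at or below a set limit in both duplicate runs, the limit being the all-compound median minus 4 SD, cut at about 23% in these data, passing the limit was not always enough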;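 note: 0% = wells killed by 20 µM Hyamine and 100% = untreated DMSO cell wells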). As to conditions: CellTiter-Glo, 60 h, at 10 µM, stronger effect = lower value.
The nature of assay [13]: growth suppression of PTEN-deleted HCT116, pilot screen, cell-based, HCT116 clonal line, CellTiter-Glo (AID 824;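 active = viability at or below 27.92% in each of two runs, the all-compound median minus 4 SD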;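 note: 0% = 20 µM Hyamine control and 100% = vehicle cell control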). As to conditions: 60 h, at 10 µM, stronger effect = lower value.
A short description of assay [14]: inhibitors of the yeast RAM network, pilot screen, dse1pr::URA3 reporter, 5-FOA selection (AID 869;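 active = inhibition over a set limit, the all-compound mean plus 3 SD, in both replicate runs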;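 note: 0% = DMSO wells with no growth and 100% = 10 µM 1-NA-PP1 with full growth; RAM network block rescues cells from 5-FOA so hits raise OD615 growth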). As to conditions: S. cerevisiae dse1pr::URA3 5-FOA growth, OD615, 2 d; at 10 µM; stronger effect = higher value; strain carries analog-sensitive mutant Cbk1 kinase.
A short description of assay [15]: RAM signaling pathway blockade in yeast – S. cerevisiae, Pdr1DBD-CYC8 efflux-inhibited sensitized strain, primary screen (AID 1298;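 active = RAM network inhibition above 8.4% in each of two replicates, 3 SD over the compound average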;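 note: 0% = DMSO untreated cells without growth and 100% = 10 µM 1-NA-PP1 full growth; higher means more yeast growth rescued from 5-FOA killing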). The note with it: S. cerevisiae cbk1-as DSE1-URA3 strain, 5-FOA growth OD615, 2 d; at 50 µM; stronger effect = higher value.
[16] abbreviates: H69AR cells + 2 uM doxorubicin, measured here: viability with 2 uM doxorubicin, stronger effect = lower value.
Setting [17] is: H69AR cells, compound alone cytotoxicity.

Records with an inconclusive call do not appear. The source made the active and inactive calls.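 Rule for the calls, unless noted: active = viability increase at or above a cutoff of the median across tested compounds plus 3 SD (cut at about 8.5% in these data, passing the limit was not always enough); inconclusive = some gains above the cutoff, reason not given; inactive = the rest.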

For the molecule `O=C(c1ccc2c(c1)OCCO2)N1CCCCC1`, the viability in assay [1] was 117%; in assay [3], 117% (inactive); in [4] it was 91.8% (inactive); in [5], 101% (inactive); in [6] (setting [16]), 102%; in assay [6] (setting [17]) it was 101%. The viability in assay [12] is 97.2% (inactive); in assay [13], 97.4% (inactive). For the same molecule, the Her2 level in assay [2] was 97% (inactive). Also, the differential viability (reversal) in assay [6] (H69AR cells + 2 uM doxorubicin) was -1.2% (inactive). The inhibition in [7] is -0.91% (inactive); in assay [8] it was 0.17% (inactive); in assay [14] it was 0.88% (inactive). Besides, the results for the growth inhibition in [9] and in [10] were 3.7% (inactive) and 6.82% (inactive), respectively. The viability increase in [11] is -1.22% (inactive). For the same molecule, in assay [15], the RAM network inhibition is 5.28% (inactive).

With `COCCCNC(=O)c1ccc(CS(=O)(=O)c2ccc(OC)cc2)o1`, the viability in assay [1] was 104%; in [3], 104% (inactive); in assay [4], 95.4% (inactive); in [5] it was 91.6% (inactive); in assay [6] (setting [16]) it was 87.1%; in assay [6] (setting [17]), 91.6%. Also, the viability is 98.6% (inactive) in assay [12] and 91% (inactive) in assay [13]. Moreover, the Her2 level in assay [2] was 105% (inactive). Besides, the differential viability (reversal) in assay [6] (H69AR cells + 2 uM doxorubicin) was 4.5% (inactive). The inhibition in assay [7] was -4% (inactive); in [8], 2.62% (inactive); in assay [14], 0.405% (inactive). Also, the growth inhibition in assay [9] was -12% (inactive); in assay [10], -24.6% (inactive). For the same molecule, the viability increase in assay [11] was -1.48% (inactive). For the same molecule, the RAM network inhibition in assay [15] is 1.46% (inactive).

On to `Oc1ccc(-c2n[nH]c(=S)n2Cc2ccccc2)cc1`, for which the viability in assay [1] was 90.5%; in assay [3], 90.5% (inactive); in [4] it was 112% (inactive); in [5], 105% (inactive); in assay [6] (setting [16]), 102%; in [6] (setting [17]) it was 105%. Moreover, the viability is 101% (inactive) in assay [12] and 91.2% (inactive) in assay [13]. For the same molecule, the Her2 level in assay [2] was 120% (inactive). In assay [6] (H69AR cells + 2 uM doxorubicin), the differential viability (reversal) was 2.54% (inactive). In addition, the figures for the inhibition in assay [7], in assay [8] and in [14] were 5.45% (inactive), -2.83% (inactive) and 0.655% (inactive), respectively. In addition, the growth inhibition in assay [9] is 5.8% (inactive); in assay [10], -5.84% (inactive). Further, the viability increase in assay [11] was -1.84% (inactive). Besides, in assay [15], the RAM network inhibition is -0.9% (inactive).

`COc1cccc(-n2c(SCC(=O)N3CCCC3)nc3c([nH]c4ccccc43)c2=O)c1`: the viability is 83% in assay [1]; 83% (inactive) in [3]; 74.5% (inactive) in assay [4]; 76.1% (inactive) in [5]; 77.9% in assay [6] (setting [16]); 76.1% in assay [6] (setting [17]). In addition, the viability in [12] was 90.3% (inactive); in assay [13], 85.7% (inactive). Also, in [2], the Her2 level was 80.5% (inactive). Also, in assay [6] (H69AR cells + 2 uM doxorubicin), the differential viability (reversal) was -1.79% (inactive). The inhibition in assay [7] was -5.2% (inactive); in assay [8], -1.83% (inactive); in assay [14] it was 1.42% (inactive). Also, the growth inhibition is -8.48% (inactive) in assay [9] and -21.2% (inactive) in assay [10]. For the same molecule, the viability increase in assay [11] is -6.23% (inactive). In assay [15], the RAM network inhibition is 7.87% (inactive).

In the case of `Cc1nc2ccccc2c2oc(C(=O)N3CCC(N4CCCCC4)CC3)cc12`, the viability in assay [1] is 102%; in assay [3] it was 102% (inactive); in assay [4] it was 75.7% (inactive); in [5] it was 87.4% (inactive); in [6] (setting [16]) it was 78.1%; in assay [6] (setting [17]) it was 87.4%. For the same molecule, the viability in assay [12] is 83.9% (inactive); in [13] it was 79.6% (inactive). For the same molecule, in assay [2], the Her2 level was 104% (inactive). Further, the differential viability (reversal) in [6] (H69AR cells + 2 uM doxorubicin) is 9.3% (inactive). For the same molecule, the inhibition in assay [7] is -2.82% (inactive); in assay [8], 0.17% (inactive); in [14], 0.43% (inactive). For the same molecule, the growth inhibition in assay [9] was -9.32% (inactive); in assay [10], -4.43% (inactive). In addition, in assay [11], the viability increase is -4.92% (inactive). The RAM network inhibition in [15] is 4.3% (inactive).

With `CCOCCCNC(=O)C(NC(=O)c1ccccn1)c1ccc(C)cc1` (stereo not drawn), the viability is 94.5% in [1]; 94.5% (inactive) in assay [3]; 104% (inactive) in assay [4]; 106% (inactive) in assay [5]; 97.3% in [6] (setting [16]); 106% in [6] (setting [17]). The viability was 108% (inactive) in assay [12] and 97.3% (inactive) in assay [13]. The Her2 level in assay [2] is 120% (inactive). Also, in assay [6] (H69AR cells + 2 uM doxorubicin), the differential viability (reversal) is 8.57% (inactive). The inhibition in [7] was -2.6% (inactive); in assay [8], 1.9% (inactive); in [14], 0.07% (inactive). Further, the growth inhibition in assay [9] was -4.42% (inactive); in assay [10], 1.57% (inactive). Moreover, in [11], the viability increase is -0.13% (inactive). Moreover, in [15], the RAM network inhibition was 0.36% (inactive).

On to `COc1ccc(NC(=O)c2cnc3n(c2=O)CCS3)cc1OC`, for which the viability was 112% in assay [1]; 112% (inactive) in assay [3]; 88.2% (inactive) in assay [4]; 95.7% (inactive) in [5]; 83.9% in assay [6] (setting [16]); 95.7% in [6] (setting [17]). The viability in assay [12] is 109% (inactive); in assay [13], 103% (inactive). In [2], the Her2 level is 106% (inactive). For the same molecule, the differential viability (reversal) in [6] (H69AR cells + 2 uM doxorubicin) is 11.8% (inactive). Besides, the inhibition in assay [7] is -3.07% (inactive); in assay [8], -4.59% (inactive); in assay [14], 2.45% (inactive). In addition, the growth inhibition in assay [9] was -14.6% (inactive); in assay [10] it was -5.98% (inactive). In assay [11], the viability increase is 1.5% (inactive). The RAM network inhibition in assay [15] is 7.24% (inactive).

Regarding `Cc1ccc(C)c2[nH]c(=O)c(CCNC(=O)c3ccc(S(=O)(=O)N(C)C)cc3)cc12`, the viability was 121% in assay [1]; 121% (inactive) in [3]; 88.1% (inactive) in [4]; 82.3% (inactive) in assay [5]; 83.9% in assay [6] (setting [16]); 82.3% in [6] (setting [17]). For the same molecule, the viability in assay [12] was 93.2% (inactive); in assay [13], 81.5% (inactive). The Her2 level in [2] was 114% (inactive). Moreover, the differential viability (reversal) in assay [6] (H69AR cells + 2 uM doxorubicin) is -1.57% (inactive). In addition, the inhibition in [7] was -4.13% (inactive); in assay [8] it was -4% (inactive); in assay [14] it was 2.99% (inactive). Further, the growth inhibition in [9] is -2.9% (inactive); in assay [10], -22.2% (inactive). Moreover, in assay [11], the viability increase was -4.33% (inactive). For the same molecule, in [15], the RAM network inhibition was 3.23% (inactive).

With `CCCSC1=C(C#N)C(c2cc(OC)ccc2OC)CC(=O)N1` (stereo not drawn), the viability in assay [1] is 93%; in [3] it was 93% (inactive); in assay [4], 98.3% (inactive); in [5], 89.1% (inactive); in assay [6] (setting [16]) it was 83.1%; in assay [6] (setting [17]), 89.1%. Besides, the viability in assay [12] is 92.5% (inactive); in [13] it was 92.9% (inactive). Also, the Her2 level in assay [2] was 92% (inactive). The differential viability (reversal) in assay [6] (H69AR cells + 2 uM doxorubicin) was 5.96% (inactive). Moreover, the inhibition was -4.4% (inactive) in assay [7], -0.33% (inactive) in assay [8] and 1.42% (inactive) in assay [14]. The results for the growth inhibition in assay [9] and in assay [10] were -0.855% (inactive) and -3.12% (inactive), respectively. Further, the viability increase in [11] was -0.44% (inactive). In addition, in [15], the RAM network inhibition is 0.78% (inactive).
